# Data published in PubChem BioAssay (Tox21).
# Results filed as inconclusive are left out. Unmarked numbers belong to inactive results. The source made the active and inactive calls. Calls follow the shape of the dose curve; as a rule, active = well fitted activation curve with a large enough effect in the repeat runs; inconclusive = weak or mixed curves; inactive = flat fitted curve, though single readings scatter.
# Test: A CellTox Green Cytotoxicity Assay to monitor cytotoxicity in HepG2 cells - 32 hour (AID 1224883); also: nearly all actives have a fitted effect of over 50% in size
# Conditions: CellTox Green fluorescence; series mostly up to 76.8 µM; cytotoxicity increase: at the top concentration
# Excerpt: National Center for Advancing Translational Sciences [NCATS]
# NIH Chemical Genomics Center [NCGC]
# U.S. Environmental Protection Agency [EPA]
# National Institutes of Environmental Health Sciences [NIEHS]
# National Toxicology Program [NTP]
# Cell-based models are critical for drug discovery. Determining the natural cytotoxic effects resulting from test compounds is an essential research activity. A CellTox Green Cytotoxicity Assay to monitor cytotoxicity in real time of continues cell culture during 40 hours of the compound treatment was used to screen Tox21 10K library compounds in HepG2 cells. CellTox Green Cytotoxicity Assay is a nonlytic, homogeneous, biofluorescent method to measure cytotoxicity in cell culture after experimental manipulation. The assay system uses a proprietary asymmetric cyanine dye that is excluded from viable cells but preferentially stains the dead cell's DNA. […] Viable cells produce no appreciable increases in fluorescence. Therefore, the fluorescence signal produced by the binding interaction with dead cell DNA is proportional to cytotoxicity.
# The mixture of HepG2 cell suspension and reagents were dispensed at 600cells/6 ul/well in 1536-well tissue culture treated black solid bottom plates using a Multidrop dispenser. After the assay plates were incubated at a 37 C/5% CO2 incubator for 5 hours, 23 nL of compounds dissolved in DMSO, positive and negative controls was transferred to the assay plate by a pintool work station. The plates were incubated at 37 C for 40 hours. The fluorescence intensity were measured at 0h, 8h, 16h, 24h, 32h and 40h time points using ViewLux plate reader during compound treatment.
# % is scaled to controls: 0 for no effect and ±100 for the full control effect; potency is read from the fitted curve at half-maximal effect.
SMILES,cytotoxicity increase,Potency
CC(O)COC(C)(C)C (stereo not given),6.6%,–
C/C(=C1\CCOC(=O)S1)N(C=O)Cc1cnc(C)nc1N,-5.98% [at 35.3 µM],–
COc1ccc2c(c1)c1c3n2CCN(C)C3=NCC1,-0.976% [at 35.3 µM],–
C=CCN1C[C@H](C(=O)N(CCCN(C)C)C(=O)NCC)C[C@@H]2c3cccc4[nH]cc(c34)C[C@H]21,3.08% [at 35.3 µM],–
CN1C[C@@H]2C[C@H]1CN2c1cc2c(cc1F)c(=O)c(C(=O)O)cn2C1CC1,0.396% [at 15.8 µM],–
CCCCCCCCCOC(=O)CCCCC(=O)OCCCCCCC,–,24.5 µM (active)
CC(C)NCC(O)c1ccc2ccccc2c1 (stereo not given),-15.3% [at 35.3 µM],–
CC1(C)[C@H]2CC[C@](C)(C2)[C@H]1O,-0.139%,–
C=CC/C=C/C,4.29%,–
CCN(CC)CCN,-16.9% [at 35.3 µM],–
O=C(O)CONC(=O)c1ccccc1,5.85%,–
CN(C)C(C)(C)CO,-7.99%,–
Cc1ncc([N+](=O)[O-])n1CC(C)O (stereo not given),-0.242% [at 35.3 µM],–
CCCCCCCCCCOC(C)=O,0.781%,–
CCCCCCCCCCCCCCCCCC#N,-10.7%,–
COc1cc(OC)nc(O[C@H](C(=O)O)C(OC)(c2ccccc2)c2ccccc2)n1,-3.88% [at 35.3 µM],–
CC(C)C1OCCN1CCOC(=O)NCCCCCCNC(=O)OCCN1CCOC1C(C)C (stereo not given),14.5%,–
CC(C)CCOC(=O)c1ccccc1,17.6%,–
C/C=C(\C)C(=O)OCCc1ccccc1,4.64%,–
C=CCOC(=O)CCCCCC,-4.44%,–

SMILES,cytotoxicity increase,Potency
Cn1nnc2c(C(N)=O)ncn2c1=O,0.441% [at 35.3 µM],–
CC(=O)C(C)O (stereo not given),1.85%,–
C=C(C)[C@@H]1CC=C(C)CC1,7.43%,–
N[C@@H](CSCCCO)C(=O)O,-15.9% [at 15.8 µM],–
CC(=O)O[C@H]1C[C@@H]2CC[C@@]1(C)C2(C)C,6.72%,–
CCC/C=C(\C=O)CC,-0.143%,–
O=C1CCCCO1,-4.51%,–
CC(C)Nc1ccccc1,-0.138%,–
CC(=O)c1cc(C)oc1C,-7.79%,–
CCC(C(=O)OCCN1CCOC(c2ccccc2)C1C)c1ccccc1 (stereo not given),-14.9% [at 35.3 µM],–
C=CC(=O)CCCCC,-10.8%,–
O=C(O)c1cc2ccccc2nc1C(=O)O,-5.88%,–
CC(C)NC(=O)c1ccc(C=O)cc1,-4.76% [at 35.3 µM],–
CCC(C)C(C)=O (stereo not given),2.68%,–
CC(C)=CCC[C@@](C)(O)[C@H]1CC=C(C)CC1,5.93% [at 35.3 µM],–
N#CCC(=O)NN,-11.2% [at 35.3 µM],–
OCC(O)CN1CCN(c2ccccc2)CC1 (stereo not given),-10.8% [at 35.3 µM],–
CC1=NN(c2ccc(S(=O)(=O)O)cc2)C(=O)C1,-5.08%,–
OCCN1CCOCC1,-6.18%,–
CC(=O)CC(=O)Nc1ccc(C)cc1C,-7.33%,–
